Experimental findings from article PMC7862700, “An all-to-all approach to the identification of sequence-specific readers for epigenetic DNA modifications on cytosine” are described below.

Assay in all cases: DAPPL (digital affinity profiling via proximity ligation, sequencing); 10 mM Tris-HCl pH 7.5, 50 mM NaCl, 1 mM DTT, 4% glycerol, room temperature, 30 min; GST-TFs on glutathione beads, 16-mer random dsDNA library, 0.1% formaldehyde crosslink after washing; high values mean tight binding
In assay [1] the target is T1, FEV (Homo sapiens, UniProt Q99581 1-238).
T1 sequence: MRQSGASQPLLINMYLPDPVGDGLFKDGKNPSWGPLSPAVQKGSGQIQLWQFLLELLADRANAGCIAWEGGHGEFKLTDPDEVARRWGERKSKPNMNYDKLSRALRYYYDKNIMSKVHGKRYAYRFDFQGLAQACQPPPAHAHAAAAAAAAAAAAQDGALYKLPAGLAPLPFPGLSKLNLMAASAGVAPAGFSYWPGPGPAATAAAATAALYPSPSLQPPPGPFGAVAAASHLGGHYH
As to conditions: protein: recombinant; tags: N-terminal GST; dsDNA, one strand shown. A digest of the protocol: (§1)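 Binding signal is defined as a hexamer's read frequency for one factor over its frequency for the tag-only sample. To obtain reads, GST-fused human transcription factors were expressed in yeast, captured on glutathione beads, barcoded with DNA and pooled with that sample. Pools met 200 nmole of a 16-mer random double-stranded DNA library in Tris/NaCl/DTT/glycerol buffer for 30 min at room temperature before washing, 0.1% formaldehyde crosslinking, proximity ligation (BsaI/T4 ligase, 1 h, 37 °C), PCR and Illumina NextSeq500 sequencing.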

The target in assay [2] is ETV5 (Homo sapiens, UniProt P41161 1-510). As to conditions: protein: recombinant; tags: N-terminal GST; dsDNA, one strand shown. The method, boiled down: as §1
The target of assay [3] is HSF1 (Homo sapiens, UniProt Q00613 1-529). Particulars: protein: recombinant; tags: N-terminal GST; chain copies: 3; dsDNA, one strand shown. A digest of the protocol:
as §1

Assay [4] deals with T2, SPIC (Homo sapiens, UniProt Q8N5J4 1-248).
T2 sequence: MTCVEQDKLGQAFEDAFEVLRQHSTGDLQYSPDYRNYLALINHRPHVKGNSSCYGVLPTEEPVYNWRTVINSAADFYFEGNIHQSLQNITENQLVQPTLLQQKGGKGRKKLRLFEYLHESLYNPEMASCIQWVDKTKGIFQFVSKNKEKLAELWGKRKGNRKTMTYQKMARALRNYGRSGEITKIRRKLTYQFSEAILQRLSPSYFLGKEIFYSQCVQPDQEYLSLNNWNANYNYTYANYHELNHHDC
As to conditions: protein: recombinant; tags: N-terminal GST; dsDNA, one strand shown. A digest of the protocol:
as §1

Assay [5] has as its target ELF4 (Homo sapiens, UniProt Q99607 1-663). As to conditions: protein: recombinant; tags: N-terminal GST; dsDNA, one strand shown. A digest of the protocol: as §1
In assay [6] the target is T3, ELK4 (Homo sapiens, UniProt P28324-2 1-405).
T3 sequence: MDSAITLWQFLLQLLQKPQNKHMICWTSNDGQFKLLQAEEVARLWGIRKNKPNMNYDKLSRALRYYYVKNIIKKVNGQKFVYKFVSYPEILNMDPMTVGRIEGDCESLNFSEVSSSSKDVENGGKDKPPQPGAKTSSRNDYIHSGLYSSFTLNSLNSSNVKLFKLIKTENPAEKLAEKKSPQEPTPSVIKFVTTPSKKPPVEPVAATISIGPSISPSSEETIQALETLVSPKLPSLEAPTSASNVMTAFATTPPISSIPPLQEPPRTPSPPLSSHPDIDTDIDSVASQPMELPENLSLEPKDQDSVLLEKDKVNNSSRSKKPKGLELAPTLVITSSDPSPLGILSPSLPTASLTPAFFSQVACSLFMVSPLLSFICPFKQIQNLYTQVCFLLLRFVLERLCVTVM
As to conditions: protein: recombinant; tags: N-terminal GST; dsDNA, one strand shown. The method, boiled down: as §1

Assay [7] deals with T4, ETV2 (Homo sapiens, UniProt O00321 1-342).
T4 sequence: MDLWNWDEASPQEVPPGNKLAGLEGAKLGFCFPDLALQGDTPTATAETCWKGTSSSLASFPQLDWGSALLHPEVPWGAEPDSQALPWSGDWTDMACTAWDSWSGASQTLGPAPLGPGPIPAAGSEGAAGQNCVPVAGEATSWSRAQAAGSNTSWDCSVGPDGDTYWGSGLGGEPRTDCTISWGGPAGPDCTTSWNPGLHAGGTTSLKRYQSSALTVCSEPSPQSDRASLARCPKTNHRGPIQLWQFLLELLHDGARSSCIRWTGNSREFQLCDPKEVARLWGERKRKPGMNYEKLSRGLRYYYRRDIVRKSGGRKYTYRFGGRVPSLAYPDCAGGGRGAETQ
As to conditions: protein: recombinant; tags: N-terminal GST; dsDNA, one strand shown. The method, boiled down: as §1

Assay [8] deals with T5, ELF3 (Homo sapiens, UniProt P78545 1-371).
T5 sequence: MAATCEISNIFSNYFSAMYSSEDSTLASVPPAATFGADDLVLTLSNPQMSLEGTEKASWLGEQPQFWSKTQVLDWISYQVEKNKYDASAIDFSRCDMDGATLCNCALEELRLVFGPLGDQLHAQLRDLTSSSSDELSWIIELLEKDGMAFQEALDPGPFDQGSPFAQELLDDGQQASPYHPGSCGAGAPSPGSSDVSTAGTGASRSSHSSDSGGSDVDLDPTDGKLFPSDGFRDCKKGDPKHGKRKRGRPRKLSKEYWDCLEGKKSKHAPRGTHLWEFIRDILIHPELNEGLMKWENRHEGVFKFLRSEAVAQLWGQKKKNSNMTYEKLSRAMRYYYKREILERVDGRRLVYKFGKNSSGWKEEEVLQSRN
Particulars: protein: recombinant; tags: N-terminal GST; dsDNA, one strand shown. A digest of the protocol:
as §1

Assay [9] addresses CRX (Homo sapiens, UniProt O43186 1-299). As to conditions: protein: recombinant; tags: N-terminal GST; dsDNA, one strand shown. A digest of the protocol:
as §1

Assay [10] addresses ETV1 (Homo sapiens, UniProt P50549 1-477). Particulars: protein: recombinant; tags: N-terminal GST; dsDNA, one strand shown. The method, boiled down: as §1
Assay [11] has as its target T6, ERF (Homo sapiens, UniProt P50548 1-548).
T6 sequence: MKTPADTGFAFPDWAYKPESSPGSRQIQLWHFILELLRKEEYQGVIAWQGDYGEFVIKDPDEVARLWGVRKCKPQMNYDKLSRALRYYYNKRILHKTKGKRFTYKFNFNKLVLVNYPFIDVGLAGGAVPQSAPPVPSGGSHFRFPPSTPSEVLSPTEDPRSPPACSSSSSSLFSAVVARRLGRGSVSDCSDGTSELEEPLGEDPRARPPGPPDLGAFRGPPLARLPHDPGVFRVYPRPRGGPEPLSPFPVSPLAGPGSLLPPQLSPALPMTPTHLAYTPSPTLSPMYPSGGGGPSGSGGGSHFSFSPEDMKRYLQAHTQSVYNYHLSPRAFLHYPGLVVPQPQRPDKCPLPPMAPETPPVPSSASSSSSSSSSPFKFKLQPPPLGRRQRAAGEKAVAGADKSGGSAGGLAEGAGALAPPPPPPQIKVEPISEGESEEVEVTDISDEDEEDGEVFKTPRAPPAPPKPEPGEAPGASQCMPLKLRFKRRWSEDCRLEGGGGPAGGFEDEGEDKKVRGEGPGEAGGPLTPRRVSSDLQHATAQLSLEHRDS
Particulars: protein: recombinant; tags: N-terminal GST; dsDNA, one strand shown. A digest of the protocol:
as §1

Assay [12] addresses T7, ETV3L (Homo sapiens, UniProt Q6ZN32 1-361).
T7 sequence: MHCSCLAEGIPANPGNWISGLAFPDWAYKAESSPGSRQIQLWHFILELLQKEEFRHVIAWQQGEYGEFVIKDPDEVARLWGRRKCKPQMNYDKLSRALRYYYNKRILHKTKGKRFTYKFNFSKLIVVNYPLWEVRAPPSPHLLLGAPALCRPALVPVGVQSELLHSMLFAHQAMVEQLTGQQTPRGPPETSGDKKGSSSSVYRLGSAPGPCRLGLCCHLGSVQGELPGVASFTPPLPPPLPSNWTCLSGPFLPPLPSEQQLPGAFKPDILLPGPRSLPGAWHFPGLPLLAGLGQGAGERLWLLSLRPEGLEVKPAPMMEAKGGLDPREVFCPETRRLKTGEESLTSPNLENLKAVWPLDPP
As to conditions: protein: recombinant; tags: N-terminal GST; dsDNA, one strand shown. The method, boiled down:
as §1

Assay [13] addresses T8, ETS2 (Homo sapiens, UniProt P15036 1-469).
T8 sequence: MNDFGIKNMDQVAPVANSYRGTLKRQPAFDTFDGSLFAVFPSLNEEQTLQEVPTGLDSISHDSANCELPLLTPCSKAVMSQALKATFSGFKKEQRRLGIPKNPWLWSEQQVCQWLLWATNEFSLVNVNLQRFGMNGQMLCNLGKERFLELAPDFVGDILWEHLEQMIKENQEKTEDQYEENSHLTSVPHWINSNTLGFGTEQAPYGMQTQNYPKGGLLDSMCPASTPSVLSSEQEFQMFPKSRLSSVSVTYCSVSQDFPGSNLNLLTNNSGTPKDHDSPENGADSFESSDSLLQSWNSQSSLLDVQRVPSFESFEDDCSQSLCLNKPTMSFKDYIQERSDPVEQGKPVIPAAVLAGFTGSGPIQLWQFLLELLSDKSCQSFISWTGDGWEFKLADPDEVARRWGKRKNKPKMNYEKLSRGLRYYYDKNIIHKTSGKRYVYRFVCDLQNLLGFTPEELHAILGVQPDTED
Particulars: protein: recombinant; tags: N-terminal GST; dsDNA, one strand shown. The method, boiled down:
as §1

Assay [14] deals with T9, SPDEF (Homo sapiens, UniProt O95238 1-335).
T9 sequence: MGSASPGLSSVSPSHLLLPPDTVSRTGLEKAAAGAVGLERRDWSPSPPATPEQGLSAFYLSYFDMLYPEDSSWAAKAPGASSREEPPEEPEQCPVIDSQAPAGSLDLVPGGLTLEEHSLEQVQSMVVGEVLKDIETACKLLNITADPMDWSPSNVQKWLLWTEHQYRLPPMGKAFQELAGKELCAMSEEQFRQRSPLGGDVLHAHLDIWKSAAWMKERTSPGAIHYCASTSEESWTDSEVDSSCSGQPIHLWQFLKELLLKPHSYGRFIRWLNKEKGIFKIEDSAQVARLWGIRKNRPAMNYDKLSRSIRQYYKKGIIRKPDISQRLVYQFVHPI
As to conditions: protein: recombinant; tags: N-terminal GST; dsDNA, one strand shown. The method, boiled down: as §1

Assay [15] deals with T10, ETV7 (Homo sapiens, UniProt Q9Y603 1-341).
T10 sequence: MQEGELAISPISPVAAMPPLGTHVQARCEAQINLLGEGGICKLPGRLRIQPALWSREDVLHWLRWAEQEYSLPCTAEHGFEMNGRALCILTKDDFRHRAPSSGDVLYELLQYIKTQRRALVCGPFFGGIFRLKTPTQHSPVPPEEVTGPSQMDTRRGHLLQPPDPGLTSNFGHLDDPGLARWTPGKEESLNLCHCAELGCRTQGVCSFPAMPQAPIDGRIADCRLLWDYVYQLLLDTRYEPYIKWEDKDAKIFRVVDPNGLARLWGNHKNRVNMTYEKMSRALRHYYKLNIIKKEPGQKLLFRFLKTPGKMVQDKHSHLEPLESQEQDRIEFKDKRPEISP
Particulars: protein: recombinant; tags: N-terminal GST; dsDNA, one strand shown. A digest of the protocol: as §1

Assay [16] concerns the target T11, ELF5 (Homo sapiens, UniProt Q9UKW6-2 1-255).
T11 sequence: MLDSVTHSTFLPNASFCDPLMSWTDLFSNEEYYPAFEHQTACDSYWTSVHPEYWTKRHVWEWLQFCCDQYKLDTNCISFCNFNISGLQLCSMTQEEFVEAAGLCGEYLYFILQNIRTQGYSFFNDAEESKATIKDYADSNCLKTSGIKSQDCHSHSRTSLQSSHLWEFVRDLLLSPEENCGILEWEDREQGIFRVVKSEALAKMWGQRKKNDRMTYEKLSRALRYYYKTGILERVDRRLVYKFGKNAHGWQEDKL
As to conditions: protein: recombinant; tags: N-terminal GST; dsDNA, one strand shown. The method, boiled down: as §1

In assay [17] the target is T12, ETV3 (Homo sapiens, UniProt P41162-2 1-143).
T12 sequence: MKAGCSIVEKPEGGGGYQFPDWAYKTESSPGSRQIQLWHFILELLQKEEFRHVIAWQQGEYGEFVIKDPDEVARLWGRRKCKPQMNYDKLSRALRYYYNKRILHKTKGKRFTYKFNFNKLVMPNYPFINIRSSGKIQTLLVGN
Particulars: protein: recombinant; tags: N-terminal GST; dsDNA, one strand shown. The method, boiled down: as §1

Assay [18] deals with ETV6 (Homo sapiens, UniProt P41212 1-452). As to conditions: protein: recombinant; tags: N-terminal GST; dsDNA, one strand shown. A digest of the protocol:
as §1

ETV5, sequence (P41161 whole entry): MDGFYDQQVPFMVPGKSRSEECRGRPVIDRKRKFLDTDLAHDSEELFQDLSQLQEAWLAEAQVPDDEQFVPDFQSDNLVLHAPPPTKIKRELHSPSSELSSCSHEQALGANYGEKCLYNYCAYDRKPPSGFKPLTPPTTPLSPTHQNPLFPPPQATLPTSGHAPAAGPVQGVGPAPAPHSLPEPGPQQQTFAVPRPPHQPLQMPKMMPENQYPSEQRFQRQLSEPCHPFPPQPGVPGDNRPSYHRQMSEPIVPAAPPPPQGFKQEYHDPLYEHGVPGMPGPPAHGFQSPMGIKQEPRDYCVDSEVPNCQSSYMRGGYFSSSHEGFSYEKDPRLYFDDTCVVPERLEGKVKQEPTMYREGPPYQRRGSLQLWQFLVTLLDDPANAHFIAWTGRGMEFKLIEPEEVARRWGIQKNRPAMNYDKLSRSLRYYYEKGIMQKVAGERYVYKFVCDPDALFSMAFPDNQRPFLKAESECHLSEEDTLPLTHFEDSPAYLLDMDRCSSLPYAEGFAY
ETV1, sequence (P50549 whole entry): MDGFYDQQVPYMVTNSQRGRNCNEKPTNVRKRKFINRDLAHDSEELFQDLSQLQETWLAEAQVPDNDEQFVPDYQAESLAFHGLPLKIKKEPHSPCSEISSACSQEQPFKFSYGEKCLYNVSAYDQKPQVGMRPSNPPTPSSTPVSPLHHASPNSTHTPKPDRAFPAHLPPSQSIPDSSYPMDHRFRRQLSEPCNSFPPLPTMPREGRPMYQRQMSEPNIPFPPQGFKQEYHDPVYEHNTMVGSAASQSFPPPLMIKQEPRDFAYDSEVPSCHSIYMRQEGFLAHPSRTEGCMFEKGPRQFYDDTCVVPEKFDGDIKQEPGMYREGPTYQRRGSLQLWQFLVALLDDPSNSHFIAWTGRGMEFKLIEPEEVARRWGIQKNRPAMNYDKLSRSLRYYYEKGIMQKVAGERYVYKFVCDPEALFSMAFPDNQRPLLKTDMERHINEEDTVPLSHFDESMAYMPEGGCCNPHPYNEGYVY
CRX, sequence (O43186 whole entry): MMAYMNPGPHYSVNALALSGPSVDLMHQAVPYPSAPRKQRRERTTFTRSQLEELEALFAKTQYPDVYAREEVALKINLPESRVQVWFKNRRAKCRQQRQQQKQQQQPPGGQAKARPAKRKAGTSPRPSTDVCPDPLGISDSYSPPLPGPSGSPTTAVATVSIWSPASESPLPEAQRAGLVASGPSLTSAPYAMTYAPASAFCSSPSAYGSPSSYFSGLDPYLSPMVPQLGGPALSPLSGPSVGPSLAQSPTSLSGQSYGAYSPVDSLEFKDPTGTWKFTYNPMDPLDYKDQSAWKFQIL
ETV6, sequence (P41212 whole entry): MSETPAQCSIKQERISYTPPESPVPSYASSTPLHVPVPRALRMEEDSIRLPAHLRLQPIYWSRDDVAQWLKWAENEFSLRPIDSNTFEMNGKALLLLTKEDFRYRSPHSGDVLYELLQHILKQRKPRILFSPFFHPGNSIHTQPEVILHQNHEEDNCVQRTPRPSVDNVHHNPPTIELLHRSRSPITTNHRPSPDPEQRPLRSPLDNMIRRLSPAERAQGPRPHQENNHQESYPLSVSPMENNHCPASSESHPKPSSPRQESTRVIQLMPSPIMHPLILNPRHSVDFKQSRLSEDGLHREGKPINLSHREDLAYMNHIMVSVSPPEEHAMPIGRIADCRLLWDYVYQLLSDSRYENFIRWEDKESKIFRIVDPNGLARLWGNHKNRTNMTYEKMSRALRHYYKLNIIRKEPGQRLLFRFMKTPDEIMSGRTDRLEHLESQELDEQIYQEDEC
HSF1, sequence (Q00613 whole entry): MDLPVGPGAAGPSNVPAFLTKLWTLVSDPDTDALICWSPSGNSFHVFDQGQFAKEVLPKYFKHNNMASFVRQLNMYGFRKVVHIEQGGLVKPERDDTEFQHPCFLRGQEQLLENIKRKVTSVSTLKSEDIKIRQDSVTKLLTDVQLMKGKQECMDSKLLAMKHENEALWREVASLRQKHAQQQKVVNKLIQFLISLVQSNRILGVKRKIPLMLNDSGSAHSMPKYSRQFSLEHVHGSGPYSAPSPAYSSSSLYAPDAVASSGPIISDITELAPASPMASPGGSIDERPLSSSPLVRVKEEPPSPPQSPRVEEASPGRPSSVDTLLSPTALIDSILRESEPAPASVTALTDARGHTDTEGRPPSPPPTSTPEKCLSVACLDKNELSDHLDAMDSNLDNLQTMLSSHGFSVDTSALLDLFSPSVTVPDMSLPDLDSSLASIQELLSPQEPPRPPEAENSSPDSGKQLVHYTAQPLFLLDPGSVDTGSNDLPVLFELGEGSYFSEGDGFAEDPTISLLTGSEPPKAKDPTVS
ELF4, sequence (Q99607 whole entry): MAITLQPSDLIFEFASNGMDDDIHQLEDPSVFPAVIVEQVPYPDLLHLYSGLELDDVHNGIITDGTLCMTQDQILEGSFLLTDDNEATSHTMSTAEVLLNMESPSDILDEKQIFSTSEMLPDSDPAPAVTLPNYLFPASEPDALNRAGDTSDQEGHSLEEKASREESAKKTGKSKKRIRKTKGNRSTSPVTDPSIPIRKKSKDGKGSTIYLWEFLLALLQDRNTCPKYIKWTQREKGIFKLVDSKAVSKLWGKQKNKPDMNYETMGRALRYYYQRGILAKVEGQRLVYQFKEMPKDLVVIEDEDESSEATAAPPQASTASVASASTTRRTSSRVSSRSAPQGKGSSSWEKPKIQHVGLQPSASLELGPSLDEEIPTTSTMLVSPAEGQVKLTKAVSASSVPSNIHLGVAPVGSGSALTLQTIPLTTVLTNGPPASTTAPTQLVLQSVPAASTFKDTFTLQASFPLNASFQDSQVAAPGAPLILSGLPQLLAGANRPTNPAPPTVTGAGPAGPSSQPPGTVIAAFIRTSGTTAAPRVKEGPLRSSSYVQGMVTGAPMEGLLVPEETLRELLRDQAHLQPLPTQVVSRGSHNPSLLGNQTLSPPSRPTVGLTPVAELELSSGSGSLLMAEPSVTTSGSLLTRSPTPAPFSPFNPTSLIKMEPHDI

Take ATTTAG: the binding signal was 1.08 fold enrichment (6-mer frequency, TF over GST control) in assay [1]; 1.06 fold enrichment (6-mer frequency, TF over GST control) in [2]; 1.37 fold enrichment (6-mer frequency, TF over GST control) in assay [3]; 1.2 fold enrichment (6-mer frequency, TF over GST control) in assay [4]; 1.05 fold enrichment (6-mer frequency, TF over GST control) in [5]; 1.17 fold enrichment (6-mer frequency, TF over GST control) in assay [6]. For the same sequence, the binding signal was 1.3 fold enrichment (6-mer frequency, TF over GST control) in assay [7]; 1.17 fold enrichment (6-mer frequency, TF over GST control) in assay [8]; 1.66 fold enrichment (6-mer frequency, TF over GST control) in assay [9]; 1.11 fold enrichment (6-mer frequency, TF over GST control) in assay [10]; 1.22 fold enrichment (6-mer frequency, TF over GST control) in [11]; 1.15 fold enrichment (6-mer frequency, TF over GST control) in [12]. The binding signal is 1.07 fold enrichment (6-mer frequency, TF over GST control) in [13]; 1.13 fold enrichment (6-mer frequency, TF over GST control) in assay [14]; 1.07 fold enrichment (6-mer frequency, TF over GST control) in assay [15]; 1.04 fold enrichment (6-mer frequency, TF over GST control) in assay [16]; 1.12 fold enrichment (6-mer frequency, TF over GST control) in assay [17]; 1.21 fold enrichment (6-mer frequency, TF over GST control) in [18].
